Experimental data taken from PubChem BioAssay (NCI).
The panel holds about 83,000 compounds, 20% with a hit somewhere; the sample as a whole holds those more often.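 In brief: 96-well plates, 48 h treatment, single concentration, percent growth endpoint.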 Calls of active or inactive are those of the source. Rule for the calls: active = growth percent below 10; inactive = the rest.

Legend:
Assay in all cases: NCI-60 one-dose screen, 48 h (100 = growth as untreated, 0 = no growth, -100 = all killed)
Conditions in all cases: 10 µM unless noted
NCI-H23 lung = test system: NCI-H23 lung
NCI-H226 lung = test system: NCI-H226 lung
NCI-H322M lung = test system: NCI-H322M lung
HOP-62 NSCLC = test system: HOP-62 NSCLC
NCI-H460 lung = test system: NCI-H460 lung
HOP-92 NSCLC = test system: HOP-92 NSCLC
NCI-H522 lung = test system: NCI-H522 lung
A549/ATCC NSCLC = test system: A549/ATCC NSCLC
786-0 renal = test system: 786-0 renal
COLO 205 colon = test system: COLO 205 colon
DU-145 prostate = test system: DU-145 prostate
K-562 leukemia = test system: K-562 leukemia
MALME-3M melanoma = test system: MALME-3M melanoma
MDA-MB-231 breast = test system: MDA-MB-231 breast
RXF 393 renal = test system: RXF 393 renal
SF-268 CNS = test system: SF-268 CNS
SF-295 CNS = test system: SF-295 CNS
SF-539 CNS = test system: SF-539 CNS
UACC-257 melanoma = test system: UACC-257 melanoma
M14 melanoma = test system: M14 melanoma

Measured: growth

CN(C)c1ccc(C2C(C#N)=C(/N=C/c3ccccc3)Oc3c2ccc2ccccc32)cc1 (stereo not drawn)
inactive: NCI-H23 lung 80.9% | NCI-H226 lung 55.5% | NCI-H322M lung 98.5% | HOP-62 NSCLC 51.2% | NCI-H460 lung 51.3% | HOP-92 NSCLC 59.8% | NCI-H522 lung 36.4% | A549/ATCC NSCLC 71.4% | 786-0 renal 89% | COLO 205 colon 116% | DU-145 prostate 87.8% | K-562 leukemia 17.1% | MALME-3M melanoma 77.8% | MDA-MB-231 breast 58.1% | RXF 393 renal 75.9% | SF-268 CNS 66.5% | SF-295 CNS 49.5% | SF-539 CNS 68.6% | UACC-257 melanoma 82.7% | M14 melanoma 59.4%

COC(=O)C1=C(C(=O)ON)[C@@H]2C=C[C@@]1([C@@H](Cc1ccccc1)Nc1ccccc1)O2
inactive: NCI-H23 lung 90.6% | NCI-H226 lung 105% | NCI-H322M lung 99.5% | HOP-62 NSCLC 102% | NCI-H460 lung 107% | HOP-92 NSCLC 63.1% | A549/ATCC NSCLC 92.9% | 786-0 renal 101% | DU-145 prostate 80% | MDA-MB-231 breast 106% | RXF 393 renal 91.1% | SF-268 CNS 93.9% | SF-295 CNS 105% | SF-539 CNS 93.8% | UACC-257 melanoma 94.8% | M14 melanoma 95.3%
active: NCI-H522 lung -74.7% | COLO 205 colon -67% | K-562 leukemia -9.92% | MALME-3M melanoma -68.8%

COc1cccc2c1c1nc3cc(C)c(C)cc3nc1n2CCN(C)C
active: NCI-H226 lung -6.81% | NCI-H460 lung 7.95% | NCI-H522 lung -4.98% | COLO 205 colon 9.54% | K-562 leukemia 6.22% | MALME-3M melanoma -12.1% | UACC-257 melanoma 8.52%
inactive: NCI-H23 lung 18.4% | NCI-H322M lung 24.7% | HOP-62 NSCLC 24.9% | HOP-92 NSCLC 36.1% | A549/ATCC NSCLC 10.6% | 786-0 renal 36% | DU-145 prostate 19.7% | MDA-MB-231 breast 23.5% | RXF 393 renal 30% | SF-268 CNS 37.9% | SF-295 CNS 20.1% | SF-539 CNS 23.2% | M14 melanoma 22.2%

COc1ccc2nc(-c3ccc(-c4noc(-c5cc(OC)c(OC)c(OC)c5)n4)cc3)[nH]c2c1
inactive: NCI-H23 lung 63.8% | NCI-H226 lung 86% | NCI-H322M lung 101% | HOP-62 NSCLC 76.8% | NCI-H460 lung 56.3% | HOP-92 NSCLC 76.2% | NCI-H522 lung 74.9% | A549/ATCC NSCLC 45.8% | 786-0 renal 77.8% | COLO 205 colon 78.4% | DU-145 prostate 57.4% | K-562 leukemia 14.7% | MDA-MB-231 breast 41.4% | RXF 393 renal 58.2% | SF-268 CNS 50.5% | SF-295 CNS 83.3% | UACC-257 melanoma 102% | M14 melanoma 63%
active: MALME-3M melanoma -33% | SF-539 CNS -24.4%

N#Cc1cccc(-c2ccc3c(c2)NC(=O)/C3=C\c2ccc[nH]2)c1
active: COLO 205 colon 3.47%
inactive: NCI-H23 lung 34.2% | NCI-H226 lung 41.6% | NCI-H322M lung 45.5% | HOP-62 NSCLC 62.7% | NCI-H460 lung 22.4% | HOP-92 NSCLC 56.7% | NCI-H522 lung 28.7% | A549/ATCC NSCLC 86.5% | 786-0 renal 74.5% | DU-145 prostate 92.8% | K-562 leukemia 18.8% | MALME-3M melanoma 51.6% | MDA-MB-231 breast 33.5% | RXF 393 renal 73.3% | SF-268 CNS 95.6% | SF-295 CNS 78.7% | SF-539 CNS 71.8% | UACC-257 melanoma 67.6% | M14 melanoma 56.4%

CC[C@]12C=CCN3CC[C@@]4(c5cc(NC(=O)CCC(=O)O[C@H]6CC[C@H]7[C@@H]8CCC9=CC(=O)CC[C@@H]9[C@H]8CC[C@]67C)c(OC)cc5N(C)[C@H]4[C@@](O)(C(=O)OC)[C@@H]1OC(C)=O)[C@@H]32
inactive: NCI-H23 lung 90.7% | NCI-H226 lung 86.5% | NCI-H322M lung 91.1% | HOP-62 NSCLC 89.3% | NCI-H460 lung 77.4% | HOP-92 NSCLC 64.6% | NCI-H522 lung 69.9% | A549/ATCC NSCLC 74.3% | 786-0 renal 86% | COLO 205 colon 89.8% | DU-145 prostate 82.2% | MALME-3M melanoma 98.9% | MDA-MB-231 breast 68.5% | RXF 393 renal 82.7% | SF-268 CNS 74.4% | SF-295 CNS 86.3% | SF-539 CNS 94.8% | UACC-257 melanoma 76.2%

CCCCCCCCOc1ccc(/C=N/Nc2cc(C)nc3ccc(Br)cc23)cc1
inactive: NCI-H23 lung 81.9% | NCI-H226 lung 97.4% | NCI-H322M lung 95.6% | HOP-62 NSCLC 87.5% | NCI-H460 lung 16.1% | HOP-92 NSCLC 105% | NCI-H522 lung 71.6% | A549/ATCC NSCLC 27.9% | 786-0 renal 28.9% | COLO 205 colon 83.9% | DU-145 prostate 33.5% | K-562 leukemia 10.7% | MALME-3M melanoma 40.8% | MDA-MB-231 breast 33.2% | RXF 393 renal 88.3% | SF-268 CNS 86.3% | SF-295 CNS 78.8% | SF-539 CNS 32.6% | UACC-257 melanoma 84% | M14 melanoma 53.6%

COc1ccc(C(=O)Nc2cccc(C3CCc4c(cc(OC)c(OC)c4OC)O3)c2)cc1 (stereo not drawn)
inactive: NCI-H23 lung 58.9% | NCI-H226 lung 30.1% | NCI-H322M lung 75.9% | HOP-62 NSCLC 39.8% | NCI-H460 lung 25.7% | HOP-92 NSCLC 61.3% | NCI-H522 lung 42.7% | A549/ATCC NSCLC 43.4% | 786-0 renal 68.7% | COLO 205 colon 67.9% | DU-145 prostate 69.9% | K-562 leukemia 16.8% | MALME-3M melanoma 46.2% | MDA-MB-231 breast 63.1% | RXF 393 renal 81.1% | SF-268 CNS 52.7% | SF-295 CNS 42.2% | SF-539 CNS 61.3% | UACC-257 melanoma 52% | M14 melanoma 34.2%
